# The entries come from a sample that favours hits as a whole.
# Shiga toxin inh: A qHTS for Small Molecule Inhibitors of Shiga Toxin. Vero cells, Shiga toxin protein synthesis inhibition reporter. inhibition, % at 38.7 µM. 290,000 compounds, 9.2% hits. AID 2315, 2010; in the data active = inhibition mostly above about 28%, no sharp cut-off; inactive = mostly below about 43%; note: 0% is about no effect
# Cycloheximide cs: Cycloheximide Counterscreen for Small Molecule Inhibitors of Shiga Toxin | AID 2314, 2010 | cell reporter, cycloheximide protein synthesis inhibition counterscreen | max response, % | 300,000 compounds, 12% hits; in the data active = max response mostly above about 13%, no sharp cut-off; inactive = mostly below about 14%; note: read at 38.3 µM for the half of the compounds with a filed dose; 0% is about no effect
# RE007 growth inh: qHTS Assay for Inhibitors of the HIV-1 protein Vpr; S. pombe RE007 Vpr strain, BacTiter-Glo ATP luminescence, 24 h; Potency, µM (doses to about 92.2 µM), inactives show at the top dose activity change, negative = less growth, most hits filed as inhibitors; 360,000 compounds, 0.21% hits; AID 651644, 2012; active = well fitted falling curve with a large enough effect; inconclusive = small, poorly fitted or top-dose-only effect; inactive = no such curve, though single readings can be large or run the other way; note: potency is the fitted concentration of half-maximal effect; % is set by controls: 0 for no effect and ±100 for the full control effect; nearly all actives have a fitted effect of over 50% in size
#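 Fission yeast strain RE007, carrying one chromosomally integrated HIV-1 vpr copy, was seeded at OD 0.01 in PMG+AL medium with 23 nL pinned compound. After 24 h at 30 °C and 99% humidity, viability was read by BacTiter-Glo luminescence.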
# LmPK inh: qHTS Assay for Inhibitors of Leishmania Mexicana Pyruvate Kinase (LmPK); Q27686; Potency, µM (doses to about 57.5 µM), for the others: at the top dose activity change, negative = inhibition, hits mostly inhibitors; 290,000 compounds, 0.37% hits; AID 1721, 2009; purified LmPK, Kinase-Glo ATP luminescence, 1 h; note: potency is the fitted concentration of half-maximal effect; % is set by controls: 0 for no effect and ±100 for the full control effect
#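 Purified LmPK (0.1 nM) with 0.5 mM PEP and 0.1 mM ADP in imidazole buffer pH 7.2 with MgCl2/KCl, 1 h at room temperature. ATP formed was read by luciferase luminescence and normalized to no-enzyme and uninhibited controls.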
# Tb PYK inh: qHTS of Trypanosoma Brucei Inhibitors; pyruvate kinase (Trypanosoma brucei), Q57TT1; TbPYK enzyme, Kinase-Glo Plus ATP luminescence, 45 min; Potency, µM (top dose mostly 76.8 µM), inactives show at the highest dose activity, negative = inhibition, hits mostly inhibitors; 410,000 compounds, 0.12% hits; AID 624173, 2012; note: potency is the fitted concentration of half-maximal effect; % is set by controls: 0 for no effect and ±100 for the full control effect; nearly all actives have a fitted effect of over 50% in size
#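 ADP (130 uM final) triggers the TbPYK reaction after compound addition; incubation is 45 min at room temperature. Kinase-Glo Plus is then added and luminescence imaged. Normalized data are fitted to concentration-effect curves.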
# FBPA Giardia inh: qHTS Assay for Inhibitors of Fructose-1,6-bisphosphate Aldolase from Giardia Lamblia; Potency, µM (highest dose often 59.6 µM), for inactives: top-dose activity, negative = inhibition, hits mostly inhibitors; purified Giardia FBPA; A8B2U2; 290,000 compounds, 0.71% hits; note: potency is the fitted concentration of half-maximal effect; % is set by controls: 0 for no effect and ±100 for the full control effect; nearly all actives have a fitted effect of over 55% in size
# Target sequence (A8B2U2 whole entry, looked up): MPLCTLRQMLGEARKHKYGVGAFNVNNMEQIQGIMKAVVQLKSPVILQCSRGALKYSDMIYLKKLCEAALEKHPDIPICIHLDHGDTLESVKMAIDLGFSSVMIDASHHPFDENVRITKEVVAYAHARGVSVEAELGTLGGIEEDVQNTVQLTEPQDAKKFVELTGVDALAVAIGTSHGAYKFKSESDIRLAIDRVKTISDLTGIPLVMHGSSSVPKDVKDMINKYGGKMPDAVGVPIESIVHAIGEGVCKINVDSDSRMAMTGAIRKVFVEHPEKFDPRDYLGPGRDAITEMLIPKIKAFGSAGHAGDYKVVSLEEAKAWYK
#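 40 nM FBPA preincubated 10 min at RT with compound (up to 57.5 uM final), then substrate plus GAPDH/TPI/NAD/arsenate coupling and diaphorase/resazurin added. Fluorescence read after 20 min at RT, 525/598 nm.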
# Active calls of the source: *; ? = inconclusive; nt = no result given; + = active, no number; [ ] = dose if it differs, or a comment. Unless noted, calls come from the whole dose curve; as a rule, active = well fitted curve in the direction sought with a large enough effect; inconclusive = small, poorly fitted or top-dose-only effect, or another doubt; inactive = no such curve, though single readings can be large; an effect the other way counts as inactive or inconclusive.
SMILES,Shiga toxin inh,Cycloheximide cs,RE007 growth inh,LmPK inh,Tb PYK inh,FBPA Giardia inh
Cc1nc(NC(=O)C2CCCC2)sc1Cc1ccc2c(c1)OCO2,52,22*,8%,3%,-18%,-4%
Cc1ccc(S(=O)(=O)N(C)CC(=O)OCC(=O)NC(=O)Nc2ccc3c(c2)OCCO3)cc1,68*,55*,-11%,0%,9%,-3%
CCc1nc(SCc2ccccc2C)n[nH]1,44,21*,-10%,-3%,2%,?
Cc1ccc(N2C(=O)C(F)(F)C2c2ccccc2)cc1 (configuration not stated),26,-1,-4%,3%,1%,3%
COc1ccc(Cl)cc1NCc1nnc2n1CCCCC2,nt,nt,nt,nt,1%,nt
Cc1cc(=O)[nH]c(N/N=C/c2c(F)c(F)c(F)c(F)c2F)n1,-7,-2,-8%,0%,2%,-26%
O=C(NCc1ccccc1)C1CCCN(C(=O)Nc2ccccc2)C1 (configuration not stated),53,11*,2%,-6%,10%,3%
Cc1cc(=O)n(Nc2ccccc2)c(O)c1C#N,nt,nt,23%,nt,?,nt
Brc1ccc(-c2nc(-c3ccncc3)no2)o1,64*,24*,-7%,-2%,-8%,7%
COc1cc(/C=N/NC(=O)c2cccc(NC(=O)c3ccccc3)c2)ccc1O,33*,13,-4%,2%,5%,-4%
COc1ccc(C(=O)Nc2nnc(SCC(=O)NCc3ccco3)s2)c(OC)c1,33*,35*,-3%,-1%,5%,nt
COc1cc(CC(C)N)cc2c1OCO2 (configuration not stated),nt,nt,nt,nt,-14%[157 µM],nt
CCNC(=O)[C@H]1O[C@@H](n2cnc3c(N)nc(NCCc4ccc(CCC(=O)O)cc4)nc32)[C@H](O)[C@H]1O,nt,nt,nt,nt,nt,-4%
CCOC(=O)c1csc(NC(=O)c2ccc3c(c2)OCCO3)n1,127*,51*,-18%,0%,12%,nt
O=C(CCc1nc(-c2ccccc2F)no1)NC1CCCCC1,9,8.6*,-7%,-5%,-1%,6%
C/C(=N\NC(=O)c1cccs1)C(C)(C)C,57*,71*,-24%,1%,2%,1%
COC(=O)c1cc(NC2(c3ccccc3)C(=O)c3ccccc3C2=O)cc(C(=O)OC)c1,nt,nt,nt,nt,1%,nt
c1coc(-c2nnc(NC3=NCCC3)o2)c1,66*,29*,-4%,-16%,1%,1%
CC(C)(C)OC(=O)NCCCCC1=CC2=CC(=O)C(C)(OC(=O)C3CCCC3)C(=O)C2=CO1 (configuration not stated),nt,nt,nt,nt,nt,-1%
O=C(N[C@@H](Cc1c[nH]c2ccccc12)C(=O)O)c1ccccc1Cl,-17,-1,10%,-2%,-8%,-11%
CCOc1ccc(NC(=O)CN(C)C(=O)C2CC(=O)N(CCc3ccccc3)C2)cc1OCC (configuration not stated),nt,nt,7%,nt,4%,nt
O=C(O)c1cncc(C#CCC2CCCCC2)c1,90*,77*,1%,-1%,4%,?
COc1ccc(C(=O)/C=C2\Sc3ccccc3N2C)cc1,47,35*,-10%,-29%,-3%,?
O=C(OCCOc1ccccc1Cl)c1ccc(-n2cnnn2)cc1,75,36*,1%,4%,-6%,0%
Cc1cccc(/C=N\N=C\c2cccc(C)c2)c1,nt,53*,-14%,4%,-1%,12%
SMILES,Shiga toxin inh,Cycloheximide cs,RE007 growth inh,LmPK inh,Tb PYK inh,FBPA Giardia inh
O=C(COC(=O)c1ccc2ncsc2c1)Nc1ncc(Cl)cc1Cl,9,37*,2%,-5%,3%,23%
CN(C)S(=O)(=O)Oc1cccc(C(=O)Nc2ccccc2Cl)c1,93*,41*,4%,-9%,-3%,-10%
CN(Cc1ccccc1)S(=O)(=O)c1ccc(Cl)c(C(=O)O)c1,-10,-6,-11%,0%,2%,18%
COc1ccc(C(=O)NCc2nc(-c3cccc(C)c3)no2)cc1OC,nt,nt,nt,nt,2%,nt
COc1ccc(C(CNC(=O)Cc2cccs2)N(C)C)cc1 (configuration not stated),19,11*,-1%,-4%,1%,10%
COc1ccccc1-n1cnc2cc(C(=O)NCc3ccco3)ccc21,18,11,-2%,-5%,-1%,0%
O=[N+]([O-])c1ccc2c(c1)nnn2-c1ccccc1,22,-2,10%,-2%,1%,-19%
C=CCNC(=O)COCc1cc(-c2ccc3c(c2)OCO3)on1,39*,27*,13%,5%,1%,11%
O=C1CCN(CCc2ccccc2)CCN1CCSc1ccccc1,27,23*,-11%,-6%,0%,-12%
O=C(NCc1ccc(F)cc1)Nc1cccc(Cl)c1,62*,28*,-14%,-2%,-5%,-11%
Nc1nc2cc3c(cc2cc1C(=O)NCc1ccc(F)cc1)OCO3,nt,nt,-12%,nt,-2%,nt
CCOc1ccccc1/C=N/Nc1ccccc1[N+](=O)[O-],-18,-2,-11%,-8%,-3%,2%
COc1cccc(C2=NOC(C(=O)Nc3cccnc3)C2)c1 (configuration not stated),32,-3,12%,-3%,2%,2%
CC(=O)Nc1cccc(Cn2cccn2)c1,6,-1,nt,-1%,nt,-3%
C#CCOCCOCCOCCNc1nc(N2CCN(C(=O)[C@H](CO)n3cc([C@@H](N)C(C)C)nn3)CC2)nc(N2CCN(C(=O)[C@H](CO)n3cc([C@@H](N)C(C)C)nn3)CC2)n1,nt,nt,6%,nt,0%,nt
Clc1ccc(-c2csc(-c3ccno3)n2)cc1,31,23*,7%,-3%,1%,1%
CC(C)=CCC/C(C)=C/CNC(=O)CC1C[C@H](C(=O)N(C(C)C)C(C)C)[C@@]2(C)c3[nH]c4ccccc4c3CCN2C1=O (some centres not stated),nt,nt,-7%,nt,2%,nt
C=CCn1c(SCC(=O)Nc2cccnc2Cl)nnc1-c1ccc(C(C)(C)C)cc1,31,13*,18%,4%,-12%,-2%
CC(C)CN1CCC(=O)N(C(CSc2ccc(Br)cc2)c2ccccc2)CC1 (configuration not stated),25,32,nt,nt,nt,12%
c1ccc(CCCNc2ncccn2)cc1,+,32*,-16%,-3%,6%,-12%
CCN(CC)CCN(C)C(=O)CCc1nnc(-c2ccc(C)s2)o1,34*,22*,4%,-1%,7%,3%
Cc1ccc(OCC(=O)N2CCN(C)CC2)c(Br)c1,93*,21*,-2%,-3%,0%,2%
N=c1ccn2c(n1)OCC1C2O[C@@H](O)[C@H]1O (some centres not stated),nt,nt,nt,nt,nt,-4%
COc1cc(CNC(=O)c2ccc3c(c2)c(C)c(C)n3Cc2cccc(C)c2)cc(OC)c1OC,nt,nt,nt,nt,-2%,nt
